From PubChem BioAssay AID1159580 (chemical genetic matrix, 2015)
About 2,000 (36%) of roughly 5,500 compounds were called active. Not shown: some 18% with an inconclusive outcome. Cut-off read from the data, not from the text of the source: active = normalized growth mostly below about 0.91 (no sharp cut-off); inconclusive = no clear call, values can overlap the other calls; inactive = mostly above about 0.92. The list shows a part of the results.

Assay: chemical genetic growth profiling, strain panel (AID 1159580);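 note: tested at 20 µM; growth read once vehicle control cultures reached saturation at 30 °C; 1 = growth at the plate median or of vehicle wells; lower values mean less growth of the strain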
Details: growth OD
[1] = S. cerevisiae deletion strains, locus YAR019C, strain CDC15, stronger effect = lower value
[2] = S. cerevisiae deletion strains, locus YBL105C, strain PKC1, stronger effect = lower value
[3] = S. cerevisiae deletion strains, locus YBR135W, strain CKS1, stronger effect = lower value
[4] = S. cerevisiae deletion strains, locus YBR136W, strain MEC1, stronger effect = lower value
[5] = S. cerevisiae deletion strains, locus YBR160W, strain CDC28, stronger effect = lower value
[6] = S. cerevisiae deletion strains, locus YDL017W, strain CDC7, stronger effect = lower value
[7] = S. cerevisiae deletion strains, locus YDL028C, strain MPS1, stronger effect = lower value
[8] = S. cerevisiae deletion strains, locus YDL101C, strain DUN1, stronger effect = lower value
[9] = S. cerevisiae deletion strains, locus YDL108W, strain KIN28, stronger effect = lower value
[10] = S. cerevisiae deletion strains, locus YDL132W, strain cdc53, stronger effect = lower value
[11] = S. cerevisiae deletion strains, locus YDL214C, strain PRR2, stronger effect = lower value
[12] = S. cerevisiae deletion strains, locus YDR052C, strain DBF4, stronger effect = lower value
[13] = S. cerevisiae deletion strains, locus YDR054C, strain cdc34, stronger effect = lower value
[14] = S. cerevisiae deletion strains, locus YDR226W, strain ADK1, stronger effect = lower value
[15] = S. cerevisiae deletion strains, locus YDR477W, strain SNF1, stronger effect = lower value
[16] = S. cerevisiae deletion strains, locus YER123W, strain YCK3, stronger effect = lower value
[17] = S. cerevisiae deletion strains, locus YER133W, strain GLC7, stronger effect = lower value
[18] = S. cerevisiae deletion strains, locus YFL009W, strain cdc4, stronger effect = lower value
[19] = S. cerevisiae deletion strains, locus YFL029C, strain CAK1, stronger effect = lower value
[20] = S. cerevisiae deletion strains, locus YFR003C, strain YPI1, stronger effect = lower value
[21] = S. cerevisiae deletion strains, locus YFR019W, strain FAB1, stronger effect = lower value
[22] = S. cerevisiae deletion strains, locus YFR028C, strain CDC14, stronger effect = lower value
[23] = S. cerevisiae deletion strains, locus YGR040W, strain KSS1, stronger effect = lower value
[24] = S. cerevisiae deletion strains, locus YGR052W, strain FMP48, stronger effect = lower value
[25] = S. cerevisiae deletion strains, locus YGR092W, strain DBF2, stronger effect = lower value
[26] = S. cerevisiae deletion strains, locus YHR030C, strain SLT2, stronger effect = lower value
[27] = S. cerevisiae deletion strains, locus YHR079C, strain IRE1, stronger effect = lower value
[28] = S. cerevisiae deletion strains, locus YHR082C, strain KSP1, stronger effect = lower value
[29] = S. cerevisiae deletion strains, locus YHR205W, strain SCH9, stronger effect = lower value
[30] = S. cerevisiae deletion strains, locus YIL147C, strain SLN1, stronger effect = lower value
[31] = S. cerevisiae deletion strains, locus YJL095W, strain BCK1, stronger effect = lower value
[32] = S. cerevisiae deletion strains, locus YJL128C, strain PBS2, stronger effect = lower value
[33] = S. cerevisiae deletion strains, locus YJL157C, strain FAR1, stronger effect = lower value
[34] = S. cerevisiae deletion strains, locus YJR016C, strain ILV3, stronger effect = lower value
[35] = S. cerevisiae deletion strains, locus YJR066W, strain TOR1 (second series), stronger effect = lower value
[36] = S. cerevisiae deletion strains, locus YJR066W, strain TOR1, stronger effect = lower value
[37] = S. cerevisiae deletion strains, locus YKL048C, strain ELM1, stronger effect = lower value
[38] = S. cerevisiae deletion strains, locus YKL067W, strain YNK1, stronger effect = lower value
[39] = S. cerevisiae deletion strains, locus YKL101W, strain HSL1, stronger effect = lower value
[40] = S. cerevisiae deletion strains, locus YKL193C, strain SDS22, stronger effect = lower value
[41] = S. cerevisiae deletion strains, locus YKL203C, strain TOR2, stronger effect = lower value
[42] = S. cerevisiae deletion strains, locus YLR113W, strain HOG1, stronger effect = lower value
[43] = S. cerevisiae deletion strains, locus YLR133W, strain CKI1, stronger effect = lower value
[44] = S. cerevisiae deletion strains, locus YLR403W, strain SFP1, stronger effect = lower value
[45] = S. cerevisiae deletion strains, locus YML070W, strain DAK1, stronger effect = lower value
[46] = S. cerevisiae deletion strains, locus YMR001C, strain CDC5, stronger effect = lower value
[47] = S. cerevisiae deletion strains, locus YMR205C, strain PFK2 (second series), stronger effect = lower value
[48] = S. cerevisiae deletion strains, locus YMR277W, strain FCP1, stronger effect = lower value
[49] = S. cerevisiae deletion strains, locus YNL006W, strain LST8, stronger effect = lower value
[50] = S. cerevisiae deletion strains, locus YNL020C, strain ARK1, stronger effect = lower value
[51] = S. cerevisiae deletion strains, locus YNL161W, strain CBK1, stronger effect = lower value
[52] = S. cerevisiae deletion strains, locus YNL183C, strain NPR1, stronger effect = lower value
[53] = S. cerevisiae deletion strains, locus YNL207W, strain RIO2, stronger effect = lower value
[54] = S. cerevisiae deletion strains, locus YNL222W, strain SSU72, stronger effect = lower value
[55] = S. cerevisiae deletion strains, locus YNL307C, strain MCK1 (second series), stronger effect = lower value
[56] = S. cerevisiae deletion strains, locus YOL078W, strain AVO1, stronger effect = lower value
[57] = S. cerevisiae deletion strains, locus YOL136C, strain PFK27, stronger effect = lower value
[58] = S. cerevisiae deletion strains, locus YOR061W, strain CKA2, stronger effect = lower value
[59] = S. cerevisiae deletion strains, locus YOR119C, strain RIO1, stronger effect = lower value
[60] = S. cerevisiae deletion strains, locus YOR231W, strain MKK1, stronger effect = lower value
[61] = S. cerevisiae deletion strains, locus YOR329C, strain SCD5, stronger effect = lower value
[62] = S. cerevisiae deletion strains, locus YPL031C, strain PHO85, stronger effect = lower value
[63] = S. cerevisiae deletion strains, locus YPL153C, strain RAD53, stronger effect = lower value
[64] = S. cerevisiae deletion strains, locus YPL204W, strain HRR25, stronger effect = lower value
[65] = S. cerevisiae deletion strains, locus YPL209C, strain IPL1, stronger effect = lower value
[66] = S. cerevisiae deletion strains, locus YPL256C, strain CLN2, stronger effect = lower value
[67] = S. cerevisiae deletion strains, locus YPR025C, strain CCL1, stronger effect = lower value
[68] = S. cerevisiae deletion strains, locus YPR106W, strain ISR1, stronger effect = lower value
[69] = S. cerevisiae deletion strains, locus YPR111W, strain DBF20, stronger effect = lower value
[70] = S. cerevisiae deletion strains, strain NNK1, stronger effect = lower value
[71] = S. cerevisiae deletion strains, strain TSCII, stronger effect = lower value
[72] = S. cerevisiae deletion strains, locus YAL013W, strain DEP1, stronger effect = lower value
[73] = S. cerevisiae deletion strains, locus YBR229C, strain ROT2, stronger effect = lower value
[74] = S. cerevisiae deletion strains, locus YDL134C, strain PPH21, stronger effect = lower value
[75] = S. cerevisiae deletion strains, locus YDR150W, strain NUM1, stronger effect = lower value
[76] = S. cerevisiae deletion strains, locus YEL061C, strain CIN8, stronger effect = lower value
[77] = S. cerevisiae deletion strains, locus YGR078C, strain PAC10, stronger effect = lower value
[78] = S. cerevisiae deletion strains, locus YHR087W, strain rtc3, stronger effect = lower value
[79] = S. cerevisiae deletion strains, locus YJR043C, strain POL32, stronger effect = lower value
[80] = S. cerevisiae deletion strains, locus YJR075W, strain HOC1, stronger effect = lower value
[81] = S. cerevisiae deletion strains, locus YLR039C, strain RIC1, stronger effect = lower value
[82] = S. cerevisiae deletion strains, locus YLR058C, strain SHM2 (second series), stronger effect = lower value
[83] = S. cerevisiae deletion strains, locus YLR085C, strain ARP6, stronger effect = lower value
[84] = S. cerevisiae deletion strains, locus YLR262C, strain YPT6, stronger effect = lower value
[85] = S. cerevisiae deletion strains, locus YML094W, strain GIM5, stronger effect = lower value
[86] = S. cerevisiae deletion strains, locus YMR219W, strain ESC1, stronger effect = lower value
[87] = S. cerevisiae deletion strains, locus YMR263W, strain SAP30, stronger effect = lower value
[88] = S. cerevisiae deletion strains, locus YNL153C, strain GIM3, stronger effect = lower value
[89] = S. cerevisiae deletion strains, locus YNL298W, strain CLA4 (second series), stronger effect = lower value
[90] = S. cerevisiae deletion strains, locus YNL322C, strain KRE1, stronger effect = lower value
[91] = S. cerevisiae deletion strains, locus YNR030W, strain Alg12, stronger effect = lower value
[92] = S. cerevisiae deletion strains, locus YOL006C, strain TOP1, stronger effect = lower value
[93] = S. cerevisiae deletion strains, locus YPL055C, strain LGE1, stronger effect = lower value
[94] = S. cerevisiae deletion strains, locus YPL241C, strain CIN2, stronger effect = lower value
[95] = S. cerevisiae deletion strains, locus YPR135W, strain CTF4, stronger effect = lower value

Measured: normalized growth

CC1CCc2c(sc3ncnc(Sc4ccccc4)c23)C1 (centres undefined)
inactive: [1] 0.992 | [2] 0.972 | [3] 0.979 | [4] 0.978 | [5] 0.983 | [6] 0.981 | [7] 0.978 | [8] 0.978 | [9] 0.976 | [10] 0.977 | [11] 0.945 | [12] 0.98 | [13] 0.981 | [14] 0.979 | [15] 0.952 | [16] 0.926 | [17] 0.956 | [18] 0.983 | [19] 0.987 | [20] 0.977 | [21] 0.966 | [22] 0.975 | [23] 0.937 | [24] 1 | [25] 0.991 | [27] 1.11 | [28] 1.06 | [29] 0.992 | [30] 0.977 | [31] 0.996 | [32] 0.94 | [33] 0.962 | [34] 0.984 | [35] 0.948 | [36] 1.09 | [37] 0.966 | [38] 0.948 | [39] 0.931 | [40] 0.983 | [41] 1.04 | [42] 0.886 | [43] 0.946 | [44] 0.968 | [45] 0.936 | [46] 0.984 | [47] 0.95 | [48] 0.98 | [49] 0.99 | [50] 0.943 | [51] 0.98 | [52] 1.03 | [53] 0.976 | [54] 0.989 | [55] 0.969 | [56] 0.976 | [57] 0.913 | [58] 0.935 | [59] 1.02 | [60] 0.925 | [61] 0.983 | [62] 0.945 | [63] 0.941 | [64] 0.92 | [65] 0.982 | [66] 1.02 | [67] 0.982 | [68] 0.984 | [69] 0.96 | [70] 0.981 | [71] 0.979
active: [26] 1.19 [resistant]

COC(=O)Cc1nc(NC(=O)c2ccccc2)sc1C
inactive: [72] 1.02 | [73] 1 | [8] 0.972 | [74] 1.01 | [75] 0.994 | [76] 1.02 | [77] 0.999 | [26] 0.977 | [78] 0.98 | [79] 1.01 | [80] 1 | [81] 1.02 | [82] 1 | [83] 0.889 | [84] 1.12 | [85] 0.948 | [86] 0.994 | [87] 1 | [88] 1 | [89] 1.02 | [90] 1.01 | [91] 0.983 | [92] 0.976 | [93] 0.927 | [94] 0.944 | [95] 1

Cc1ccc(C(=O)NNC(=O)c2ccncc2)c(C)c1
inactive: [72] 0.994 | [73] 0.993 | S. cerevisiae deletion strains, locus YCL061C, strain MRC1, stronger effect = lower value 1.01 | [8] 1.02 | [74] 1 | [75] 0.925 | [76] 0.993 | [77] 1 | S. cerevisiae deletion strains, locus YGR229C, strain SMI1, stronger effect = lower value 1.01 | [26] 1.01 | [78] 1 | [79] 1.01 | [80] 1.03 | S. cerevisiae deletion strains, locus YKL190W, strain CNB1, stronger effect = lower value 1.01 | [81] 1.03 | [82] 0.994 | [83] 0.98 | [84] 1.02 | [85] 0.983 | [86] 0.988 | [87] 0.965 | S. cerevisiae deletion strains, locus YMR307W, strain GAS1, stronger effect = lower value 1.01 | [88] 1.01 | [89] 1.03 | [90] 0.991 | [91] 1.01 | [92] 1.06 | [93] 0.934 | [94] 0.998 | [95] 1.08 | S. cerevisiae strains, strain wild type, stronger effect = lower value 1.01

Cc1ccc(C(=O)Nc2ccc3ccccc3n2)cc1
active: [42] 0.857
inactive: [1] 0.956 | [2] 0.954 | [3] 0.958 | [4] 0.965 | [5] 0.95 | [6] 0.964 | [7] 0.964 | [8] 0.96 | [9] 0.963 | [10] 0.96 | [11] 0.92 | [12] 0.976 | [13] 0.94 | [14] 0.956 | [15] 0.937 | [16] 0.906 | [17] 0.929 | [18] 0.954 | [19] 0.956 | [20] 0.961 | [21] 0.983 | [22] 0.944 | [23] 0.925 | [24] 0.99 | [25] 0.892 | [26] 0.938 | [27] 0.933 | [28] 0.994 | [29] 0.954 | [30] 0.963 | [31] 0.952 | [32] 0.954 | [33] 0.917 | [34] 0.946 | [35] 0.918 | [36] 0.978 | [37] 0.948 | [38] 0.93 | [39] 0.95 | [40] 0.957 | [41] 0.986 | [43] 0.944 | [44] 0.934 | [45] 0.901 | [46] 0.966 | [47] 0.941 | [48] 0.956 | [49] 0.966 | [50] 0.947 | [51] 0.944 | [52] 0.959 | [53] 0.964 | [54] 0.95 | [55] 0.93 | [56] 0.958 | [57] 0.92 | [58] 0.964 | [59] 1.01 | [60] 0.921 | [61] 0.962 | [62] 0.948 | [63] 0.928 | [64] 0.937 | [65] 0.949 | [66] 0.876 | [67] 0.959 | [68] 0.949 | [69] 0.945 | [70] 0.956 | [71] 0.957
